Results on one sequence are retold here after publication PMC7862700, “An all-to-all approach to the identification of sequence-specific readers for epigenetic DNA modifications on cytosine”.

What all share (assay): DAPPL (digital affinity profiling via proximity ligation, sequencing); 10 mM Tris-HCl pH 7.5, 50 mM NaCl, 1 mM DTT, 4% glycerol, room temperature, 30 min; GST-TFs on glutathione beads, 16-mer random dsDNA library, 0.1% formaldehyde crosslink after washing; high values mean tight binding
One test deals with T1, FLI1 (Homo sapiens, UniProt Q01543 1-452).
T1 sequence: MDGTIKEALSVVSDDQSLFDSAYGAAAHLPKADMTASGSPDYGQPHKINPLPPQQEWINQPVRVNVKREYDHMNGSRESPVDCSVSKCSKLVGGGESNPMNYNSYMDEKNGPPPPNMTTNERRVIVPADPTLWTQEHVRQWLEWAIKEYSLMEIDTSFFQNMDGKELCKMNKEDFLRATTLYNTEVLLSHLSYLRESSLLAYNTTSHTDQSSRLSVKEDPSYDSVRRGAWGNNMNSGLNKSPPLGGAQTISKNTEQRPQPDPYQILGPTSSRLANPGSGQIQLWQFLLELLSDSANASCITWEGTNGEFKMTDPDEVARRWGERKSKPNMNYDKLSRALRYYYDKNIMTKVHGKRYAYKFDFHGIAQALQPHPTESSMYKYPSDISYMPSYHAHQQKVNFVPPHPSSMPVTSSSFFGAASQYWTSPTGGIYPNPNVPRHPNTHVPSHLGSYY
The note with it: protein: recombinant; tags: N-terminal GST; dsDNA, one strand shown. A digest of the protocol:
(§1)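 Yeast served to express human transcription factors as GST fusions, which were then captured on glutathione beads and labelled with DNA barcodes. Pooled with a tag-only sample, they were incubated with 200 nmole of a 16-mer random double-stranded DNA library for 30 min at room temperature in Tris/NaCl/DTT/glycerol buffer, washed, crosslinked with 0.1% formaldehyde, ligated by proximity, amplified by PCR and sequenced. Dividing each hexamer's read frequency for a factor by its frequency for the tag-only sample gives the binding signal.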

Another test has as its target T2, ELK1 (Homo sapiens, UniProt P19419 1-428).
T2 sequence: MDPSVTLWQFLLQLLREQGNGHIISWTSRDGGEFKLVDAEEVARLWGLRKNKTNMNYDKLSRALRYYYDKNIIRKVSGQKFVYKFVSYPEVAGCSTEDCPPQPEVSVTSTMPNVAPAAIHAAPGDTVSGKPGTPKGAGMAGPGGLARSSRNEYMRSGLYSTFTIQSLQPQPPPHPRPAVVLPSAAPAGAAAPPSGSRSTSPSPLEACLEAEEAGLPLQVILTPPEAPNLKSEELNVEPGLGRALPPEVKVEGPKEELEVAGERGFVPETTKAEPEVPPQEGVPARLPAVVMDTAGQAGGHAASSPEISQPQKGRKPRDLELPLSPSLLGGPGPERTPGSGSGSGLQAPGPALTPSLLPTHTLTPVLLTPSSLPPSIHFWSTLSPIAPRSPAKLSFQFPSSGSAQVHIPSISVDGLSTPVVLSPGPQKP
The note with it: protein: recombinant; tags: N-terminal GST; dsDNA, one strand shown. In outline:
as §1

In the next test the target is T3, GABPA (Homo sapiens, UniProt Q06546 1-454).
T3 sequence: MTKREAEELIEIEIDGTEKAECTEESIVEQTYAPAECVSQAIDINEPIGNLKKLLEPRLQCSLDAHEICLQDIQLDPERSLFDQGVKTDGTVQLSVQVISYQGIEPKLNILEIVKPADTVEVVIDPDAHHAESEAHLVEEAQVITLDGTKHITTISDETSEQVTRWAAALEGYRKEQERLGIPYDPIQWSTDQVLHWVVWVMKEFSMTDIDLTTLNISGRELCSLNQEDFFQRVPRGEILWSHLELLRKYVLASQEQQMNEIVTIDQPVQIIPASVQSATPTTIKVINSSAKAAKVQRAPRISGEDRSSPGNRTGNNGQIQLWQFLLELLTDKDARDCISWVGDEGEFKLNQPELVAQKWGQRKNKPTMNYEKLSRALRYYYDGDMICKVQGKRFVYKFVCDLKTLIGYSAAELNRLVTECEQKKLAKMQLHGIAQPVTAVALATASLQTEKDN
The note with it: protein: recombinant; tags: N-terminal GST; dsDNA, one strand shown. A digest of the protocol: as §1

For another test, the target named is T4, ERG (Homo sapiens, UniProt P11308 1-479).
T4 sequence: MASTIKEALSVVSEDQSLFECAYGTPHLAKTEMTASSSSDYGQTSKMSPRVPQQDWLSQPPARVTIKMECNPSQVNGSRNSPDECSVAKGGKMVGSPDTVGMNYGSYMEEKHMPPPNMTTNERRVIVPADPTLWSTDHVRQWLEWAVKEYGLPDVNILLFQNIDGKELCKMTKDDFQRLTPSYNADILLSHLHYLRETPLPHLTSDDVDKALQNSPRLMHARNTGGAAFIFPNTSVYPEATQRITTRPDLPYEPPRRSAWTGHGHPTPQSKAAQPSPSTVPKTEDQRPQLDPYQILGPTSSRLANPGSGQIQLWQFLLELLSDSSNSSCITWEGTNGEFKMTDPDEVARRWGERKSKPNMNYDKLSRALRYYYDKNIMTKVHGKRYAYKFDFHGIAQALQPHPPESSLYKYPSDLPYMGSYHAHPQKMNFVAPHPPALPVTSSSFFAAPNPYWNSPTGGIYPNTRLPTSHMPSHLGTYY
The note with it: protein: recombinant; tags: N-terminal GST; dsDNA, one strand shown. A digest of the protocol: as §1

In a further test the target is ELF1 (Homo sapiens, UniProt P32519 1-619). The note with it: protein: recombinant; tags: N-terminal GST; dsDNA, one strand shown. In outline: as §1
Another test concerns the target T5, EHF (Homo sapiens, UniProt Q9NZC4 1-300).
T5 sequence: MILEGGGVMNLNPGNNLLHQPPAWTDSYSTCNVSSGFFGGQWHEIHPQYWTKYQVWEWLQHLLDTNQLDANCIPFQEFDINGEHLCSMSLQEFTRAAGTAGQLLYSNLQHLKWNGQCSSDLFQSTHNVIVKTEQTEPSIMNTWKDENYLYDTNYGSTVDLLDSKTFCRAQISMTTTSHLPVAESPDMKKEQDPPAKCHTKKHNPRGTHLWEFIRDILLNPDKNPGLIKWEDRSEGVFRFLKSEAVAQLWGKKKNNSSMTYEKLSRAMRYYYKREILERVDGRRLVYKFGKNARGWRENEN
The note with it: protein: recombinant; tags: N-terminal GST; dsDNA, one strand shown. A digest of the protocol: as §1

The next test has as its target SPI1 (Homo sapiens, UniProt P17947 1-270). The note with it: protein: recombinant; tags: N-terminal GST; dsDNA, one strand shown. A digest of the protocol:
as §1

For the next test, the target named is SPIB (Homo sapiens, UniProt Q01892 1-262). The note with it: protein: recombinant; tags: N-terminal GST; dsDNA, one strand shown. In outline: as §1
Another test concerns the target T6, ELK3 (Homo sapiens, UniProt P41970 1-407).
T6 sequence: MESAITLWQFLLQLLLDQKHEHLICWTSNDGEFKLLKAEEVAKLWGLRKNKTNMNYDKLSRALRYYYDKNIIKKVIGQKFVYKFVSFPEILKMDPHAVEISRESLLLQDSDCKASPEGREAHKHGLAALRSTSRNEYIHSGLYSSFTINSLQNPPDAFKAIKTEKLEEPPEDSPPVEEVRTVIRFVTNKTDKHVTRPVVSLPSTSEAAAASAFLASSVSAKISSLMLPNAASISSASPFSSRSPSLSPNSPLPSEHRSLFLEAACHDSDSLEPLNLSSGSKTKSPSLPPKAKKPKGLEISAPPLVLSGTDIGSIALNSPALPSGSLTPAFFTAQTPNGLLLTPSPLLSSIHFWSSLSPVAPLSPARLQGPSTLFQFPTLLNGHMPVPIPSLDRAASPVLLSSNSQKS
The settings on record: protein: recombinant; tags: N-terminal GST; dsDNA, one strand shown. A digest of the protocol:
as §1

In a further test the target is T7, FEV (Homo sapiens, UniProt Q99581 1-238).
T7 sequence: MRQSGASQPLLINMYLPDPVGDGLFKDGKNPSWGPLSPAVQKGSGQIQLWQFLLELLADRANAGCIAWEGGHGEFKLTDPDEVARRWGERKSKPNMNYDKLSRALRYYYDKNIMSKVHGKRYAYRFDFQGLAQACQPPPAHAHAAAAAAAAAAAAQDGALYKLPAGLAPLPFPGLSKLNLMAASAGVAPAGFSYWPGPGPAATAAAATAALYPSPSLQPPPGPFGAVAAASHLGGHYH
The note with it: protein: recombinant; tags: N-terminal GST; dsDNA, one strand shown. In outline:
as §1

A further test has as its target ETV5 (Homo sapiens, UniProt P41161 1-510). The settings on record: protein: recombinant; tags: N-terminal GST; dsDNA, one strand shown. A digest of the protocol:
as §1

For another test, the target named is HSF1 (Homo sapiens, UniProt Q00613 1-529). The settings on record: protein: recombinant; tags: N-terminal GST; chain copies: 3; dsDNA, one strand shown. In outline:
as §1

A further test addresses T8, SPIC (Homo sapiens, UniProt Q8N5J4 1-248).
T8 sequence: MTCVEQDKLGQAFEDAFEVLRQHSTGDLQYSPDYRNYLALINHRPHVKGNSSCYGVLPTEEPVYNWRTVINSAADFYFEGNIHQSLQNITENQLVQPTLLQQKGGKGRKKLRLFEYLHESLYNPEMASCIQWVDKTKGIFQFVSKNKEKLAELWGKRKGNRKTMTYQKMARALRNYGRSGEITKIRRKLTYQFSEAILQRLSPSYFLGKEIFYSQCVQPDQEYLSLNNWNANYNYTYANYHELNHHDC
The settings on record: protein: recombinant; tags: N-terminal GST; dsDNA, one strand shown. In outline:
as §1

In a further test the target is ELF4 (Homo sapiens, UniProt Q99607 1-663). The settings on record: protein: recombinant; tags: N-terminal GST; dsDNA, one strand shown. In outline:
as §1

A further test addresses T9, ELK4 (Homo sapiens, UniProt P28324-2 1-405).
T9 sequence: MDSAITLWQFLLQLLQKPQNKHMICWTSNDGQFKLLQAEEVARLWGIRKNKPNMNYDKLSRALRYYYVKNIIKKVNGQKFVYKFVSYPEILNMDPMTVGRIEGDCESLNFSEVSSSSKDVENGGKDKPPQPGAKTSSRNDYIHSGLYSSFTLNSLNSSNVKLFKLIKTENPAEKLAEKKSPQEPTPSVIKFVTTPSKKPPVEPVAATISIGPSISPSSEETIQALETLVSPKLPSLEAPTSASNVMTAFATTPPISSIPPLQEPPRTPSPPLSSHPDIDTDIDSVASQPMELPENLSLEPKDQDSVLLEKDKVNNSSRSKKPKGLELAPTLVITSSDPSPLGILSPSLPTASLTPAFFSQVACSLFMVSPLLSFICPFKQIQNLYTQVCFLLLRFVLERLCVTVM
The note with it: protein: recombinant; tags: N-terminal GST; dsDNA, one strand shown. A digest of the protocol:
as §1

The next test deals with T10, ELF3 (Homo sapiens, UniProt P78545 1-371).
T10 sequence: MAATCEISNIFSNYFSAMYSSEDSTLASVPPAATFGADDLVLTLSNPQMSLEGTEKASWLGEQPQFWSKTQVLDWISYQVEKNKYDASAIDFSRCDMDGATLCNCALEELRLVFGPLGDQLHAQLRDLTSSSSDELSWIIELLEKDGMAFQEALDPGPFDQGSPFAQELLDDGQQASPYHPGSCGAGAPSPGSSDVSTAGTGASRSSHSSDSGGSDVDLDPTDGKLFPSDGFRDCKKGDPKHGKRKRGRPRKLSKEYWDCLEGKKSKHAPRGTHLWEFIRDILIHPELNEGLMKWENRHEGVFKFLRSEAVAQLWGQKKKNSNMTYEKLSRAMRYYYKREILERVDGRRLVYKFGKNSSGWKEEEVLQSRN
The settings on record: protein: recombinant; tags: N-terminal GST; dsDNA, one strand shown. A digest of the protocol:
as §1

In the next test the target is CRX (Homo sapiens, UniProt O43186 1-299). The settings on record: protein: recombinant; tags: N-terminal GST; dsDNA, one strand shown. A digest of the protocol: as §1
The target of a further test is ETV1 (Homo sapiens, UniProt P50549 1-477). The settings on record: protein: recombinant; tags: N-terminal GST; dsDNA, one strand shown. In outline: as §1
ETV1, sequence (P50549 whole entry): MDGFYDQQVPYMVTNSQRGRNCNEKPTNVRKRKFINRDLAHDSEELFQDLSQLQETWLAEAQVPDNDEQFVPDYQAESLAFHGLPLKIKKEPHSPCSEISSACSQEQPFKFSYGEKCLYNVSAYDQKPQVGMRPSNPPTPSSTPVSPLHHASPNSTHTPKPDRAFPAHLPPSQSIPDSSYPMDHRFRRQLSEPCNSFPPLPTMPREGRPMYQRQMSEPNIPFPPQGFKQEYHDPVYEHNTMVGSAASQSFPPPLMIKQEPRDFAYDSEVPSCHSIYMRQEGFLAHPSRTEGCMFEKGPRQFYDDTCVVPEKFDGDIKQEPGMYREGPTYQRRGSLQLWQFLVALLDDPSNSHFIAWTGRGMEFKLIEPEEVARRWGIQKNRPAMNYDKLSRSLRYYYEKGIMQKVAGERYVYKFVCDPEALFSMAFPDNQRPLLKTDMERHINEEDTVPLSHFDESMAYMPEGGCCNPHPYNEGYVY

SPIB, sequence (Q01892 whole entry): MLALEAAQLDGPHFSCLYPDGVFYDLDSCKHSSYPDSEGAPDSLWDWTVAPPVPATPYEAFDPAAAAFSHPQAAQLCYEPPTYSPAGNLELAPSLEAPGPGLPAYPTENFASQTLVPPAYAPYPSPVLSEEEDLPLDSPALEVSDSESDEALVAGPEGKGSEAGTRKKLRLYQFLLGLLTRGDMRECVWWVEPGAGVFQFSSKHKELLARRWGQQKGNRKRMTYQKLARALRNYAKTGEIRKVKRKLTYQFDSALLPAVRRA
ELF4, sequence (Q99607 whole entry): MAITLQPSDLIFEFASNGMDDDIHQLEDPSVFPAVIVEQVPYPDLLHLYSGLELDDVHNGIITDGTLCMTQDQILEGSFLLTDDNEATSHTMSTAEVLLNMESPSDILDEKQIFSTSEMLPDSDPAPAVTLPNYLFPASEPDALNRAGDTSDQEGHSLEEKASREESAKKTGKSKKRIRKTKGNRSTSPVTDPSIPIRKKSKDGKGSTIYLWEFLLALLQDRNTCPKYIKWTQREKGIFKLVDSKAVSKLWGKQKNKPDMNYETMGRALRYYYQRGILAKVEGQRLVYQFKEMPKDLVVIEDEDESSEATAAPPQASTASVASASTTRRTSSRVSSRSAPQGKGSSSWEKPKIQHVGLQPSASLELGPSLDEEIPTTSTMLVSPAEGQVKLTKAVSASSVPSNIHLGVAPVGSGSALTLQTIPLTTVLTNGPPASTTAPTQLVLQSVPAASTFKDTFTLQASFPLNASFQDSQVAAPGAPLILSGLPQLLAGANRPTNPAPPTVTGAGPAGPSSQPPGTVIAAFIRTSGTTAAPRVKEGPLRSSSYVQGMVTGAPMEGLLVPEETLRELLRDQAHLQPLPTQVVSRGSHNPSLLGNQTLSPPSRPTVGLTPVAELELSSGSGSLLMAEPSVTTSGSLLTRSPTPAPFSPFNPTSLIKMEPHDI
ELF1, sequence (P32519 whole entry): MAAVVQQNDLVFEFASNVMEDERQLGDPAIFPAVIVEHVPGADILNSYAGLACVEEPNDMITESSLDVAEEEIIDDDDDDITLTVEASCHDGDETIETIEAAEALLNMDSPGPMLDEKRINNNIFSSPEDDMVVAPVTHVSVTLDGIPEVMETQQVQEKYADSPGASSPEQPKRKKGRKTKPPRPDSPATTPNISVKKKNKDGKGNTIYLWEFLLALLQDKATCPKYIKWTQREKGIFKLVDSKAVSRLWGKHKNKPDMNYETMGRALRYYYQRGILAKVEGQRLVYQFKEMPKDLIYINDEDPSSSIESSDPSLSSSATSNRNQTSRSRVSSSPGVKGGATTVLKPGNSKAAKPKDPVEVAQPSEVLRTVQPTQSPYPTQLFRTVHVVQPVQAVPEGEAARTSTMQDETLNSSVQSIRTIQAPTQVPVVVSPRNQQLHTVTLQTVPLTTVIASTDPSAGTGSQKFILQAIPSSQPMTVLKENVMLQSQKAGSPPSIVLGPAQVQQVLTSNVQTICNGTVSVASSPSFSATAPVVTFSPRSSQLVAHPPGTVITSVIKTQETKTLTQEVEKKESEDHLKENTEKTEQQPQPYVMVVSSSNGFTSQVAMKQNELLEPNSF
CRX, sequence (O43186 whole entry): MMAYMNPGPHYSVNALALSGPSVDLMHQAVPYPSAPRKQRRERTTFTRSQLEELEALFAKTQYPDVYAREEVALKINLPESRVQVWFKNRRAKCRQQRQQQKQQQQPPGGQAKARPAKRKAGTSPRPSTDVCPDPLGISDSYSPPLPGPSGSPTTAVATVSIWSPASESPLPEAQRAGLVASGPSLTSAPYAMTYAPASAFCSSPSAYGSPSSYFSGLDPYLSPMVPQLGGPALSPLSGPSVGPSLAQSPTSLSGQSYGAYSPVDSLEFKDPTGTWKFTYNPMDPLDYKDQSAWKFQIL
ETV5, sequence (P41161 whole entry): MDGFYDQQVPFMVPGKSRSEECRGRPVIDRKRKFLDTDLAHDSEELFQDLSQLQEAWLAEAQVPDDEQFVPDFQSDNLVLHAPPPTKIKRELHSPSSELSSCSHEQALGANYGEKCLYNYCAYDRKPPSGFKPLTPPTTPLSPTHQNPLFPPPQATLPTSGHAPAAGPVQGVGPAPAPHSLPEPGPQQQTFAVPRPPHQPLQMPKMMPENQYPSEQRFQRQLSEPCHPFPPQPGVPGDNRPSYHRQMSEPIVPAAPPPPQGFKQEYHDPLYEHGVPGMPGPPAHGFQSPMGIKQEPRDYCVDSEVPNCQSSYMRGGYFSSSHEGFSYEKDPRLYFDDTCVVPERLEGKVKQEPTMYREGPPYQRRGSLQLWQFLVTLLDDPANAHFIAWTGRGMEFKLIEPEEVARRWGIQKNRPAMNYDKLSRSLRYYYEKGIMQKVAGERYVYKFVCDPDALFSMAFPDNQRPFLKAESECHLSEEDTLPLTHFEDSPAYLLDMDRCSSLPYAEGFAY
HSF1, sequence (Q00613 whole entry): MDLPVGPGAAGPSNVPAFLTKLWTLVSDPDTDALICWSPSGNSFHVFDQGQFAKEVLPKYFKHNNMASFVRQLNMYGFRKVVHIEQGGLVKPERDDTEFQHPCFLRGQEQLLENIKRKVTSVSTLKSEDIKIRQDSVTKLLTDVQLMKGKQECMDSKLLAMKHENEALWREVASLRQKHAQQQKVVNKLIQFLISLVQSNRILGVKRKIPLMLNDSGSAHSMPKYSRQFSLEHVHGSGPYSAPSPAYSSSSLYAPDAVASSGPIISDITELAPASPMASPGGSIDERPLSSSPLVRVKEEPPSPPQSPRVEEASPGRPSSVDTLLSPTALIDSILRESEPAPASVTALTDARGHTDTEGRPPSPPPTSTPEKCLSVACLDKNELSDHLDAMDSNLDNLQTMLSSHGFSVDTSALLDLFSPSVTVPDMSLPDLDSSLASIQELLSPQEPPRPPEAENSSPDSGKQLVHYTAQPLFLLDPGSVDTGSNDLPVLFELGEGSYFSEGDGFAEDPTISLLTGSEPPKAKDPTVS

In the case of AATAGG, the binding signal is 1.15 fold enrichment (6-mer frequency, TF over GST control) in the test with FLI1; 1.11 fold enrichment (6-mer frequency, TF over GST control) with ELK1; 1.15 fold enrichment (6-mer frequency, TF over GST control) with GABPA; 1.2 fold enrichment (6-mer frequency, TF over GST control) with ERG; 1.08 fold enrichment (6-mer frequency, TF over GST control) with ELF1; 1.27 fold enrichment (6-mer frequency, TF over GST control) with EHF. Moreover, the binding signal with SPI1 was 1.37 fold enrichment (6-mer frequency, TF over GST control); with SPIB, 1.22 fold enrichment (6-mer frequency, TF over GST control); with ELK3, 1.14 fold enrichment (6-mer frequency, TF over GST control); with FEV, 1.13 fold enrichment (6-mer frequency, TF over GST control); in the test with ETV5 it was 1.16 fold enrichment (6-mer frequency, TF over GST control); with HSF1, 1.02 fold enrichment (6-mer frequency, TF over GST control). In addition, the binding signal in the test with SPIC was 1.14 fold enrichment (6-mer frequency, TF over GST control); with ELF4, 1.04 fold enrichment (6-mer frequency, TF over GST control); with ELK4 it was 1.08 fold enrichment (6-mer frequency, TF over GST control); with ELF3 it was 1.09 fold enrichment (6-mer frequency, TF over GST control); in the test with CRX, 1.21 fold enrichment (6-mer frequency, TF over GST control); with ETV1 it was 1.25 fold enrichment (6-mer frequency, TF over GST control).
